# Only some compounds are listed: those with a hit (about 15% of all), similar ones and a draw of the others.
# RORgamma inh: qHTS for inhibitors of ROR gamma transcriptional activity; Nuclear receptor ROR-gamma (Mus musculus), P51450; Drosophila S2 Gal4-RORgamma UAS-luciferase reporter, 20 h; Potency, µM (titrated, usually from 53.6 µM), usual class: inhibitors; 310,000 tested, 5.4% active; further: nearly all actives have a fitted effect of over 60% in size
# Target sequence (P51450 whole entry, looked up, the tested form may be a part): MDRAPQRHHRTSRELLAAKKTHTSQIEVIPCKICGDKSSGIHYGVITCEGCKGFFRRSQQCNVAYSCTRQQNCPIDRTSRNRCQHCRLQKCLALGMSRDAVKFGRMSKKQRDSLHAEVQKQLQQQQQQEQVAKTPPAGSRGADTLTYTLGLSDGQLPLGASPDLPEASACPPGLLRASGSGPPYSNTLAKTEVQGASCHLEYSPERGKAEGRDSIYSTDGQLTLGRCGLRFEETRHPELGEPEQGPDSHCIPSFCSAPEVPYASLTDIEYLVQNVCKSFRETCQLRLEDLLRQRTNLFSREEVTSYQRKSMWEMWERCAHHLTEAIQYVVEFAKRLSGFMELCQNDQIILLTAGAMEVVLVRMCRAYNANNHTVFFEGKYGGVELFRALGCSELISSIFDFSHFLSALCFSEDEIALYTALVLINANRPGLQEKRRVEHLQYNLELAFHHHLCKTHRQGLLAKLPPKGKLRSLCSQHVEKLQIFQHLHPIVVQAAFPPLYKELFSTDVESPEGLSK
#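 Drosophila Schneider cells stably carrying a metallothionein-driven Gal4 DBD–ROR gamma fusion and a UAS-Photinus luciferase reporter were exposed to compound for 1 hr, then induced with copper sulfate (700 uM final) for 20 hr at ambient temperature before luminescence reading.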
# TDP1 cell CPT: qHTS for Inhibitors of human tyrosyl-DNA phosphodiesterase 1 (TDP1): qHTS in cells in presence of CPT; chicken DT40 Tdp1-/-;hTDP1 cells + 20 nM CPT, ATP luminescence, 48 h; Potency, µM (doses to about 46.2 µM), actives largely listed as inhibitors; 420,000 tested, 12% active; AID 686979, 2013; further: nearly all actives have a fitted effect of over 55% in size
#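 Chicken DT40 Tdp1-/- cells stably complemented with human TDP1 were seeded at 400 cells/well in medium containing 20 nM camptothecin, exposed to pin-transferred compounds, and grown at 37 °C for at least 48 hr. Viability was read as ATP luminescence.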
# ALOX12 inh: Primary qHTS assay for inhibitors of human arachidonate 12S-lipoxygenase (ALOX12): Round 2 | purified 12hLO, xylenol orange hydroperoxide absorbance | 580,000 tested, 1.1% active | Potency, µM (highest dose often 108 µM), hits mostly inhibitors | Polyunsaturated fatty acid lipoxygenase ALOX12 (Homo sapiens), P18054
#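 Hydroperoxide product was detected by ferrous iron/xylenol orange as the 573 to 405 nm absorbance ratio. Arachidonic acid at 40 uM (final) was turned over for 30 min at room temperature by 150 nM human 12hLO, pH 7.0 Hepes buffer, after 15 min compound preincubation.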
# Gal4-VP16 FLuc: VP16 counterscreen qHTS for inhibitors of ROR gamma transcriptional activity. Potency, µM (highest dose often 53.6 µM), hits mostly inhibitors. Drosophila S2 Gal4-VP16 UAS-luciferase, luminescence, 20 h. 310,000 tested, 3.5% active;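 further: Gal4-VP16 expression switched on by copper sulfate through the metallothionein promoter; nearly all actives have a fitted effect of over 50% in size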
# TDP1 cell noCPT: qHTS for Inhibitors of human tyrosyl-DNA phosphodiesterase 1 (TDP1): qHTS in cells in absence of CPT; DT40 Tdp1-/- hTDP1 cells, no CPT, ATP luminescence, 48 h; Potency, µM (highest dose often 46.2 µM), actives largely listed as inhibitors; 420,000 tested, 15% active; further: nearly all actives have a fitted effect of over 55% in size
#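 Growth kinetics read by CellTiter-Glo luminescence after ≥48 hr at 37 °C. Cells: DT40 Tdp1-/- stably carrying human TDP1, 400 per well, compound exposure in the absence of CPT (DMSO vehicle).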
# ELG1 DNA repair: qHTS screen for small molecules that inhibit ELG1-dependent DNA repair in human embryonic kidney (HEK293T) cells expressing luciferase-tagged ELG1. 330,000 tested, 2.3% active. HEK293T ELG1-luciferase reporter, luminescence, 16 h; DNA damage induced by 5-fluorouridine. Potency, µM (series often up to 46.1 µM), most hits filed as inhibitors; further: nearly all actives have a fitted effect of over 55% in size
#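 Overnight (16 hr) co-exposure of 2,000 cells/well to 5-fluorouridine and compound at 37 °C preceded detection. Luciferase was quantified via ONE-Glo luminescence; loss of signal denotes inhibition.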
# A number is an active result; n = inactive; u = inconclusive; x = no result shown; [ ] = remark or other dose. The call rests on the fitted dose curve; in most records, active means well fitted curve in the direction sought with a large enough effect; inconclusive means small, poorly fitted or top-dose-only effect, or another doubt; inactive means no such curve, though single readings can be large; an effect the other way counts as inactive or inconclusive.
SMILES,RORgamma inh,TDP1 cell CPT,ALOX12 inh,Gal4-VP16 FLuc,TDP1 cell noCPT,ELG1 DNA repair
COc1cc(NC(=O)CSc2nc(-c3ccco3)cc(C(F)(F)F)n2)cc(OC)c1OC,x,3.7µM,u,x,5.2µM,x
O=C(CN1CCCC1)Nc1ccc(-c2nc3cc(NC(=O)CN4CCCC4)ccc3o2)cc1,n,18µM,n,n,12µM,u
CC(=O)N1N=C(c2ccc(C)cc2)CC1c1ccc2c(c1)OCO2 (centres undefined),n,n,n,n,u,u
CCCCCn1c(CCNC(=O)c2cccs2)nc2ccccc21,u,u,n,n,u,u
CCN(C(=O)c1cccc(C(N)=O)c1)C1CC1,x,x,n,x,x,x
CSc1ccc(C(=O)C2CCCN(C(=O)c3ccsc3)C2)cc1 (centres undefined),n,u,n,n,u,n
c1cncc(OC2CCN(Cc3ccc4c(c3)CN(Cc3ccc5c(c3)OCO5)CCO4)CC2)c1,x,n[9.04 µM],n,x,u,x
COc1ccc2c(C)cc(=S)[nH]c2c1,u,u,u,u,u,n
OC(COc1ccc(CNCCc2ccc(C(F)(F)F)cc2)cc1)CN1CCCCC1 (centres undefined),n,4.61µM,n,n,5.8µM,u
CCOC(=O)c1c(S(=O)(=O)N2CCCC(C(=O)N3CCN(c4ccccc4)CC3)C2)c(C)n(C)c1C (centres undefined),x,14.6µM,n,x,u,x
CCCCCCc1ccc(C(=O)Oc2ccc(C#N)cc2)cc1,x,x,n,x,x,x
O=C(C[C@H]1NC(=O)c2ccccc2NC1=O)Nc1ncn[nH]1,x,x,n,x,x,x
CCCCn1c(N)c(NCc2ccccc2)c(=O)[nH]c1=O,n,n,n,n,n,n
O=C(NCc1ccc(Cl)cc1)[C@@H]1Cc2nc[nH]c2CN1C(=O)NC1CCCCC1,x,x,n,x,x,x
O=C1c2ccccc2C(=O)N1CCc1nc2ccccc2c(=O)n1Cc1ccco1,n,n,n,n,n,21µM
CC(=O)N1C(=O)C2(C(C#N)=C(N)Oc3c2c(C)nn3-c2ccccc2)c2ccccc21 (centres undefined),n,23µM,n,n,u,n
Nc1ccccc1C(=O)Nc1ccccn1,x,x,n,x,x,x
CCOC(=O)c1sc2nccc(N(C)C)c2c1N=CNOCc1c(F)cccc1Cl,n,u,u,n,23.1µM,16.4µM
COc1ccc(NS(=O)(=O)c2ccc(-c3cc(C(F)(F)F)on3)s2)cc1,x,x,n,x,x,x
Cc1cc2c(NC3CCCCC3)ncnc2s1,u,u,n,12.6µM,13µM,n
CCOC(=O)[C@]12CCC=C1N(Cc1ccc(Cl)cc1Cl)C(=O)[C@H](CC(=O)N1CCCC1)C2,x,16µM,u,x,15µM,x
CCc1nc(-c2c3n(c(=O)n(CC(=O)Nc4ccc(Cl)cc4F)c2=O)CCCC3)no1,x,x,n,x,x,x
CCCC(OC(=O)CC1Sc2ccccc2NC1=O)C(=O)NCc1ccco1 (centres undefined),n,n,32µM,n,u,n
Cc1ccc(C)c(NS(=O)(=O)c2ccc3c4c(cccc24)C(=O)N3)c1,x,u,u,x,15µM,x
Cc1ccccc1CN(C)C(C)C(=O)Nc1ccccc1F (centres undefined),n,u,n,u,25.9µM,u
SMILES,RORgamma inh,TDP1 cell CPT,ALOX12 inh,Gal4-VP16 FLuc,TDP1 cell noCPT,ELG1 DNA repair
O=C(NN=Cc1ccc2c(c1)OCO2)c1ccc([N+](=O)[O-])cc1,x,n,n,x,n,x
COc1cccc(Nc2nc(-c3sc(N)nc3C)cs2)c1,n,23.1µM,u,n,u,u
O=C1N/C(=C/c2cccs2)C(=O)N1Cc1ccc(Br)cc1,n,n,n,n,n,n
COc1cc(NC(C)CCCNC(C)C)c2ncccc2c1OC (centres undefined),x,u,n,x,u,x
CSc1ccc(C(=O)C2CCCN(C(=O)c3ccc4c(c3)no[n+]4[O-])C2)cc1 (centres undefined),n,u,n,u,13µM,n
Cc1ccc(/C=C/c2onc(C)c2S(=O)(=O)N2CCC(C(=O)N3CCN(c4cccc(C)c4)C(C)C3)CC2)cc1 (centres undefined),x,21µM,n,x,12µM,x
CC(/C=C/c1ccc2c(c1)OCO2)=N/NC(=O)c1ccc(C)nc1,7.9µM,u,n,7.9µM,23µM,n
Nc1nc2c(ncn2[C@H]2C[C@H](O)[C@@H](CO)O2)c(=O)[nH]1,x,4.6µM,n,x,2.1µM,n
CCOc1cc(N2CCOCC2)c(OCC)cc1NC(=O)CN1CCC(Cc2ccccc2)CC1,n,23.1µM,n,n,u,u
COc1cc2c(cc1NC(=O)COc1ccccc1OC)oc1ccccc12,n,u,n,n[0.365 µM],u,n
COc1ccc(-c2cc(C(F)(F)F)nc(N3CCCCCC3)n2)cc1,n,n,n,n,n,n
Cc1nc(-c2cccc(S(=O)(=O)N3CCC(C(=O)NCc4ccc5c(c4)OCO5)CC3)c2)no1,x,x,n,x,x,x
Cc1cc2nc(C)n(CCOc3ccccc3)c2cc1C,x,x,n,x,x,x
COc1cccc(C(=O)N/N=C/C(Br)=C/c2ccccc2)c1,u,1.8µM,n,u,2.9µM,n
CNC(=O)[C@@H]1CN(C(=O)c2ccc(Br)cc2F)C[C@H]1CO,x,x,n,x,x,x
Clc1ccc(-c2c[n+](Cc3ccc(Cl)c(Cl)c3)c3n2CCC3)cc1,n,x,x,u,x,n
O=[N+]([O-])c1ccc(NNS(=O)(=O)c2cc(Cl)ccc2Cl)nc1,13µM,21µM,n,u,u,n
CCOCCOC(=O)COc1ccc2c(=O)c(Oc3ccccc3Br)coc2c1,x,x,n,x,x,x
COc1ccccc1CCC(=O)N1CCC2(CC1)NC(=O)N(c1ccccc1)N2,x,x,2µM,x,x,x
CC(=O)c1c(C(C)=O)c(C)n(-c2nc(-c3ccc(Br)cc3)c(C)s2)c1C,n,18µM,n,n,16µM,u
COc1ccc([C@@H]2[C@@H]3C(=O)N(C(C)(C)C)C(=O)[C@@H]3[C@]3(C)C(=O)N(c4ccc(C(F)(F)F)cc4)C(=O)N23)cc1,u,u,n,n,16µM,n
N#Cc1cccc(/C=C2/CCOc3ccc(Br)cc3C2=O)c1,x,x,n,x,x,x
COc1ccc(-n2nc(C(=O)NCC(=O)N3CCN(c4ccccc4F)CC3)c3ccccc3c2=O)cc1,u,18µM,n,u,23µM,u
COc1ccc(NC(=O)c2ccc3[nH]c(C)c(C)c3c2)c(OC)c1,n,23µM,n,n,18µM,n
Cc1ccc2nc(CO[C@H]3CN(Cc4cn(C)c5ccccc45)C[C@H]3F)[nH]c2c1,x,x,n,x,x,x

# Screens (PubChem BioAssay)
